Bioassay records: PubChem BioAssay, National Center for Advancing Translational Sciences (NCATS)
The list is not random: actives were taken first. Their share in the collection is about 0.35%.
LDHA inh: qHTS assay for inhibitors of human lactate dehydrogenase | purified LDHA, NADH/diaphorase-resazurin fluorescence; stronger effect = lower value | activity change, % (values are at about 110 or 230 µM) | actives 0.15% (n = 480,000) | AID 1347041, 2019; in the data active means activity change below about -30%; inconclusive means mostly about -25% to -30%
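Human LDH5 at 2 nM final in Tris HCl pH 7.4 with 0.06 mM NADH and 0.2 mM pyruvate, reacted 5 minutes at room temperature. Remaining NADH coupled via diaphorase/resazurin; resorufin fluorescence read at 0 and 20 minutes, normalized to enzyme-free and DMSO wells.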
RGS4 inhibitor: Inhibitors of Regulator of G Protein Signaling (RGS) 4: qHTS; Regulator of G-protein signaling 4 (Homo sapiens), P49798; Transcreener GDP fluorescence polarization, RGS4-accelerated GTP hydrolysis; Potency, µM (highest dose often 114 µM), actives largely listed as inhibitors; actives 0.039% (n = 390,000); further: nearly all actives have a fitted effect of over 75% in size
Target sequence (P49798 whole entry, looked up): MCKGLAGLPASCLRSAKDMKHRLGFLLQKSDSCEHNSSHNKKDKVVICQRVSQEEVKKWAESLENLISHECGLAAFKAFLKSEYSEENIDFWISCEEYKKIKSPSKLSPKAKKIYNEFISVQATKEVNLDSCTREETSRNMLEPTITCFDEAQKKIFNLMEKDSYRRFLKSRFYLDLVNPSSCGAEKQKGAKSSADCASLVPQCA
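MLSMR compounds (23 nl, pin-transferred) preincubated 10 min at room temperature with a 500nM (2x) first reagent, then RGS4 at 900nM (2x) plus Transcreener GDP mix added; fluorescence polarization (620/688 nm) read before and after 90 min at 30 °C.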
Anesthetic bind: qHTS Assay for Identification of Novel General Anesthetics; apoferritin/1-aminoanthracene competitive binding, fluorescence; Potency, µM (highest dose often 77.5 µM), most hits filed as inhibitors; actives 0.074% (n = 350,000); AID 485281, 2010; further: nearly all actives have a fitted effect of over 20% in size
Target sequence (P02791 2-175 limits assumed): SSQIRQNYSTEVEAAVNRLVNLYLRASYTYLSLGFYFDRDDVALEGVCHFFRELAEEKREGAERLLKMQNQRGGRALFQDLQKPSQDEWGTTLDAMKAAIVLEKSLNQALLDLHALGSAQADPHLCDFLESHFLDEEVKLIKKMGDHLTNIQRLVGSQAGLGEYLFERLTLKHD
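Steps: apoferritin (10 uM) was premixed with half-saturated 1-AMA in PBS, compounds were pin-transferred, plates stood 10 min at room temperature, fluorescence was read at 380/535 nm, and curves were fitted with a Hill equation.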
A-T KAP1 phos: qHTS Assay for Identifying a Potential Treatment of Ataxia-Telangiectasia. F2112 A-T fibroblasts, KAP-1 phosphorylation AlphaLISA; neocarzinostatin DNA damage 30 min before lysis. actives 0.19% (n = 320,000). Potency, µM (series often up to 57.5 µM), actives largely listed as activators; further: nearly all actives have a fitted effect of over 45% in size
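hTERT-immortalized A-T patient fibroblasts (F2112), 500 cells/well in OPTI-MEM, 1% FBS, got compounds for 60 min, then NCS for 30 min at 37C. Lysates were then assayed for phospho-KAP-1 by AlphaLISA (anti-pKAP1 donor, anti-KAP1 acceptor beads), 6 hr at 25C.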
Numbers stand for hits; ! = not active in a repeat; [ ] = dose if it differs, or a comment. Unless noted, the call rests on the fitted dose curve; in most records, active means well fitted curve in the direction sought with a large enough effect; inconclusive means small, poorly fitted or top-dose-only effect, or another doubt; inactive means no such curve, though single readings can be large; an effect the other way counts as inactive or inconclusive.

For CC1(C)CC(N2CCOCC2)=CC(=[N+]2CCOCC2)C1 the results were LDHA inh inactive, RGS4 inhibitor inactive, Anesthetic bind inactive and A-T KAP1 phos inactive.
For CC/C=C\C/C=C\C/C=C\C/C=C\C/C=C\CCCCCC(=O)O the results were RGS4 inhibitor 21µM and Anesthetic bind inactive.
For Cc1cc(C)c(C)c(OCC(=O)N2CCCCCC2)c1 the results were LDHA inh inactive, RGS4 inhibitor inactive, Anesthetic bind 20µM and A-T KAP1 phos inactive.
`Cc1ccc(N2C(=O)CC(Cc3cc(C)cc(C)c3)C2=O)cc1` (stereo not drawn) gave LDHA inh inactive, RGS4 inhibitor inactive, Anesthetic bind inactive and A-T KAP1 phos inactive.
For CC1CCc2noc(NC(=O)c3cc(=O)c4cc(Br)ccc4o3)c2C1 (stereo not drawn) the results were LDHA inh -39.
`Cc1ccc(C)c(-c2cc(C)ncc2C)c1` gave LDHA inh -30.5.
CCc1nc(N2CCCCC2)c2oc3ccccc3c2n1 was read as LDHA inh inactive, RGS4 inhibitor inactive and Anesthetic bind inactive.
Screening CC(C)N(C(=O)COC(=O)c1ccc2ccccc2n1)C(C)C returned LDHA inh inactive.
CCc1ccc(C(c2ccc(CC)cc2)C(Cl)Cl)cc1 was read as LDHA inh inactive, RGS4 inhibitor inactive and A-T KAP1 phos inconclusive.
`NC(=S)N/N=C/c1ccc2c(c1)OCCO2` gave LDHA inh inactive, RGS4 inhibitor inactive, Anesthetic bind inactive and A-T KAP1 phos inactive.
For CC(C)c1ccc(OC(=O)c2cc(-c3ccccc3)on2)cc1 the results were LDHA inh inactive, RGS4 inhibitor inactive and Anesthetic bind 14µM.
`CCOC(=O)N1CCC(NC(=O)c2ccc3c(c2)sc2nc(-c4ccccc4)cn23)CC1` gave LDHA inh inactive, RGS4 inhibitor inactive, Anesthetic bind inactive and A-T KAP1 phos 20µM.
`CCN(CC)C(=O)CN(C1CCCCC1)S(=O)(=O)c1ccc(Br)cc1` gave LDHA inh -36.7.
Screening O=C(Nc1ccc(Oc2ccccc2)cc1)c1ccc(Cn2c(=O)[nH]c3ccsc3c2=O)cc1 returned LDHA inh inactive, RGS4 inhibitor inactive, Anesthetic bind inactive and A-T KAP1 phos inactive.
For CC1CCN(CCOCCOc2ccc(Cl)cc2Br)CC1 the results were LDHA inh -34, RGS4 inhibitor inactive, Anesthetic bind inactive and A-T KAP1 phos inactive.
For CC1CCCC(C)N1C(=O)Cc1ccccc1 (stereo not drawn) the results were LDHA inh inactive, RGS4 inhibitor inactive, Anesthetic bind 13µM and A-T KAP1 phos inactive.
Screening CC1CCc2c(sc(/N=C/c3ccco3)c2C(N)=O)C1 (stereo not drawn) returned LDHA inh inactive, RGS4 inhibitor inactive, Anesthetic bind inactive and A-T KAP1 phos 16µM.
For CC(C)(C)c1cc(/C=C/C(=O)O)cc(C(C)(C)C)c1O the results were LDHA inh inactive.
For COc1cc2c(cc1OC)CN(C(=O)/C=C/c1cc(OC)c(OC)c(OC)c1)CC2 the results were LDHA inh inactive, RGS4 inhibitor inactive, Anesthetic bind inactive and A-T KAP1 phos 3.16µM.
For COC(=O)Cc1[nH]n(-c2nc3ccccc3s2)c(=O)c1C(C)=O the results were LDHA inh inactive, RGS4 inhibitor inactive, Anesthetic bind inactive and A-T KAP1 phos inactive.
CCN(Cc1nc(-c2cccc(C)c2)no1)C(=O)Nc1cccc2ccccc12 was read as LDHA inh inactive.
Screening COC(=O)c1ccc(NC(=O)CNCc2ccncc2)cc1 returned LDHA inh -30, RGS4 inhibitor inactive, Anesthetic bind inactive and A-T KAP1 phos inactive.
C=C(C(=O)c1ccccc1)C(C)C(=C)C(=O)c1ccccc1 was read as LDHA inh inactive, RGS4 inhibitor inactive, Anesthetic bind inconclusive and A-T KAP1 phos 28µM.
CCS(=O)(=O)N1CCN(Cc2ccccc2OC)CC1 was read as LDHA inh -31, RGS4 inhibitor inactive, Anesthetic bind inactive and A-T KAP1 phos inactive.
`Cc1c(CC(=O)Nc2ccc(C(C)C)cc2)c(=O)oc2cc(O)ccc12` gave LDHA inh inactive.
Cc1cnc(NC(=O)[C@H](C)N2C(=O)C3CCCCC3C2=O)s1 (stereo partly drawn) was read as LDHA inh inactive, RGS4 inhibitor inactive, Anesthetic bind inactive and A-T KAP1 phos inactive.
`CCSc1nc2ccccc2n1C(=O)/C=C/c1ccc(OC)c(OC)c1` gave LDHA inh inactive, RGS4 inhibitor inactive, Anesthetic bind inactive and A-T KAP1 phos 22µM.
`c1csc(CN2CCOCC2)c1` gave LDHA inh -31, RGS4 inhibitor inactive, Anesthetic bind inactive and A-T KAP1 phos inactive.
For COc1cccc(CN2CCN(Cc3cc(OC)c(OC)c(OC)c3)CC2)c1OC the results were LDHA inh -35, RGS4 inhibitor inactive, Anesthetic bind inactive and A-T KAP1 phos inactive.
For COc1ccccc1[C@H]1C(c2cccc(Cl)c2)=NN(c2ccccc2)[C@@H]1CO the results were LDHA inh inactive, RGS4 inhibitor inactive, Anesthetic bind inactive and A-T KAP1 phos 10µM.
For COc1cc(NC(=O)N2CC3CCCN3c3ccccc32)cc(OC)c1OC (stereo not drawn) the results were LDHA inh inactive.
CCN(CC)c1ccc2c(C)c(Cl)c(=O)oc2c1 was read as LDHA inh inactive, RGS4 inhibitor inactive, Anesthetic bind inactive and A-T KAP1 phos inactive.
`Nc1c(C(=O)Nc2cc(Cl)cc(Cl)c2)sc2nc(-c3ccncc3)ccc12` gave LDHA inh -31.6.
For CCOC(=O)c1sc(Nc2ccc(C(C)=O)cc2)nc1C(F)(F)F the results were LDHA inh inactive.
`O=C1NC(=O)c2cc(Nc3ccccc3)c(Nc3ccccc3)cc21` gave LDHA inh inactive, RGS4 inhibitor 18.9µM and Anesthetic bind inactive.
O=C(Nc1nc(-c2ccc3ccccc3c2)cs1)C1CCN(S(=O)(=O)c2cccs2)CC1 was read as LDHA inh -30, RGS4 inhibitor inactive, Anesthetic bind inactive and A-T KAP1 phos inactive.
Screening O=C(CNC(=O)c1ccc2c(c1)OCCO2)N/N=C/c1ccc(Cl)cc1 returned LDHA inh inactive, RGS4 inhibitor inactive[11.4 µM], Anesthetic bind inconclusive and A-T KAP1 phos inactive.
COC(=O)c1cccc(S(=O)(=O)Oc2ccc3ccc(=O)oc3c2)c1 was read as LDHA inh inactive.
`CCOC(=O)C1C(=O)C=C(/C=C/c2ccco2)CC1c1ccccc1` (stereo not drawn) gave LDHA inh inactive.
`Cc1cccc[n+]1CCCCCCCCCC[n+]1ccccc1C` gave LDHA inh inactive, RGS4 inhibitor inactive, Anesthetic bind inactive and A-T KAP1 phos inactive.
Screening Cn1cc(C(=O)N/N=C/c2ccc3c(c2)OCO3)c2ccccc21 returned LDHA inh inactive, RGS4 inhibitor inactive, Anesthetic bind inactive and A-T KAP1 phos 22.4µM.
